In all, about 340,000 compounds went through this assay and about 2,100 (0.62%) were called active. Only a sample is shown. Entries with a potency or affinity are not part of this list. Unmarked numbers belong to inactive results.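 How the source made its calls: active means first-screen hits whose inhibition reached a set limit at any dose in the follow-up dose series; inconclusive means inhibition above the set first-screen limit but never retested; inactive means the rest.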

In general, inhibition refers to the drop in the measured response relative to a control, in per cent.

Sequence of Rac GTPase-activating protein 1 (Homo sapiens) (Q9H0H5 whole entry, looked up): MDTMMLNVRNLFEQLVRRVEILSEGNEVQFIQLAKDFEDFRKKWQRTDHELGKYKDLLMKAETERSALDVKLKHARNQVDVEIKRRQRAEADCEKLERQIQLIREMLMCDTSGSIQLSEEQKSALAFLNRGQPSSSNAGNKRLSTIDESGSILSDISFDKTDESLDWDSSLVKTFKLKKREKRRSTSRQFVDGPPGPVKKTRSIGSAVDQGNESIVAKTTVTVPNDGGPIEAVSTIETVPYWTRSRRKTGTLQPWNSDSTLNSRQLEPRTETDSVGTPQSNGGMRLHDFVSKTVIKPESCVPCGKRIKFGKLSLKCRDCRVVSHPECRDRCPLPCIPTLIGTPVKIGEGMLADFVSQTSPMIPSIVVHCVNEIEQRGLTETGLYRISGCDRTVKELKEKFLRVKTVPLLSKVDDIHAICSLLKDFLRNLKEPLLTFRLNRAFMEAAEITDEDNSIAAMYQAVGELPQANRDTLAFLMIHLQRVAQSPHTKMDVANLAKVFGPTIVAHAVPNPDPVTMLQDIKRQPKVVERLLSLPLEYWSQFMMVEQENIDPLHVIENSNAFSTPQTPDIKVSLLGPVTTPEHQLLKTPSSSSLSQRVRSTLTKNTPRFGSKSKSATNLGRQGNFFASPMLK

The assay addresses Rac GTPase-activating protein 1 (Homo sapiens) (UniProt Q9H0H5). Put plainly: blockers of MgcRacGAP-driven Rac1 GTP hydrolysis – biochemical, ADP Hunter fluorescence, primary and confirmatory, confirmation (AID 624330).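 Further: fluorescence reports GDP produced by GAP-driven GTP hydrolysis.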 Conditions: MgcRacGAP-stimulated Rac1 GTP hydrolysis, at 30 µM, active compounds read high, GST-tagged Rac1 F28L mutant substrate.
As for `COc1ccc(OC)c(S(=O)(=O)N2CCC3(CC2)CC(=O)c2ccccc2O3)c1`, the inhibition was 8.64%. Regarding `O=C(Nc1ccc(C(=O)O)cc1)/C(=C\c1ccc2c(c1)OCO2)NC(=O)c1ccccc1`, the inhibition is -1.61%.

For `O=C(COC(=O)c1ccc([N+](=O)[O-])o1)Nc1ccc(N2CCOCC2)cc1`, the inhibition is 10.6%.

As to `C/C(=N\N(c1ccccc1)c1ccccc1)c1ccc(N)cc1`, the inhibition is 18.1%. `O=C(O)c1ccc(N(c2ccccc2)c2ccccc2)cc1`: the inhibition is 6.47%. For the compound `O=C(CSc1nc2ccc(NC(=O)CSc3nnnn3-c3ccccc3)cc2s1)Nc1ccccc1`, the inhibition was 2.46%. For the compound `CN(C)c1ccc(C(=O)N2CCCC2)cc1`, the inhibition was 3.64%. Consider `CN(C)c1ccc(C(=O)NN2C(=O)c3ccccc3C2=O)cc1`, for which the inhibition is 8.64%.

For `C[C@@H]1CN([C@@H](C)CO)C(=O)c2cc(Br)cnc2O[C@H]1CN(C)C(=O)c1ccc2c(c1)OCO2`, the inhibition was 13.5%.

In the case of `Cc1cccc(NC(=O)CCCN=C2NS(=O)(=O)c3ccccc32)c1C`, the inhibition was -1.68%. For the compound `CCN(CC)c1ccc(/C=N/NC(=O)CC(C)C)cc1`, the inhibition was 5.15%. As for `Cc1ccc(N=Cc2ccc(N(C)C)cc2)cc1`, the inhibition is 3.33%. Consider `CN(c1ccccc1)c1ccc(/C=N/NC(=O)CC#N)cc1`, for which the inhibition is 10.3%. Then `NC(=S)N/N=C/c1ccccc1`, with 11.7%; and `CCN(CC)c1ccc(/C=N/NC(=O)C(O)c2ccccc2)cc1` (stereo not given), with 9.04%; and `CCN(CC)c1ccc(C=N/C(C#N)=C(\N)C#N)cc1`, with 6.79%. Take `CCOc1ccc(/C=N/O)cc1`: the inhibition was 5.7%. Take `CN(C)c1ccc(C=Nc2ccccc2)cc1`: the inhibition was 0.89%. With `Cc1ccc(SCC(=O)n2nc(C)cc2C)cc1`, the inhibition was 3.7%. Take `CSc1nc(NS(=O)(=O)c2ccc(F)cc2F)nn1C`: the inhibition is 6.35%. Turning to `Cc1ccc(S(=O)(=O)N2CCN(C(=O)Cn3nc(C)c([N+](=O)[O-])c3C)CC2)cc1`, the inhibition is 6.68%.

Consider `CC(C)Cn1c(N)c(C(=O)COC(=O)COc2cccc(C(F)(F)F)c2)c(=O)n(C)c1=O`, for which the inhibition was 6.32%. Take `COC1CC(C)NC(=S)N1` (stereo not given): the inhibition was 12.9%.

Consider `O=C(Cn1nnc2ccccc21)N/N=C/c1ccco1`, for which the inhibition was 10.9%. For the compound `COc1ccc(NC(=O)c2ccc3c(c2)C(=O)N(CC2CCCO2)C3=O)cc1O` (stereo not given), the inhibition is 0.29%.

Regarding `O=C(CSc1nnc(-c2ccco2)n1Cc1ccccc1)NCc1ccccc1`, the inhibition was 5.14%. As for `O=C(CSc1nnc(-c2ccco2)n1Cc1ccccc1)c1ccccc1`, the inhibition is 13.1%.

Regarding `O=C(NN=Cc1ccc2c(c1)CCC2)c1ccccc1[N+](=O)[O-]`, the inhibition is 6.28%. As to `Cc1cc(C)nc(N2N=C(CSc3ccc(Cl)cc3)CC2=O)n1`, the inhibition is 3.87%. Regarding `COc1cccc(C(=O)NNC(=O)Cc2csc(N)n2)c1`, the inhibition is 10.7%.

In the case of `CCn1c(SCC(=O)c2[nH]c(C)c(C(C)=O)c2C)nnc1-c1ccccc1`, the inhibition was 11.9%. For the compound `COc1ccc2cc(CN(C)C(=O)CN3C(=O)NC4(CCCC4)C3=O)ccc2c1`, the inhibition was 20.2%. Consider `CNC(=S)Nc1cc2oc3ccccc3c2cc1OC`, for which the inhibition is 13.3%. In the case of `COc1cc2c(cc1NC(=O)CCC(=O)O)oc1ccccc12`, the inhibition was 17.1%. For `COc1ccccc1CC(=O)Nc1cc2oc3ccccc3c2cc1OC`, the inhibition is 1.63%. Then `CCCNC(=S)Nc1cc2oc3ccccc3c2cc1OC`, with 7.43%. As to `NS(=O)(=O)c1ccc(CCNC(=O)c2ccc(Cl)nc2)cc1`, the inhibition was 4.85%. For the compound `COC(=O)C[C@@H]1C[C@@H]2c3cc(NC(=O)NC4CCCCC4)ccc3O[C@@H]2[C@H](CO)O1`, the inhibition was 0.31%. Take `CC(=O)c1ccc(N2CCN(C(=O)c3ccc(-c4ccccc4)cc3)CC2)cc1`: the inhibition is 6.62%. The value for `CN1c2cccc3cccc(c23)N(C)C1(C)C` was 17.8%; that for `CN1c2cccc3cccc(c23)N(C)C1c1cccs1` was 29.9%. In the case of `Cc1[nH]c2ccc(-c3n[nH]c(=S)n3Cc3ccccc3)cc2c1C`, the inhibition is 10.2%. For `c1ccc(-c2csc(NNC3=NCCCCC3)n2)cc1`, the inhibition is -65.3%. For the compound `COc1ccc(CNC(=O)c2ccc[nH]2)cc1Cl`, the inhibition was -1.95%. On to `COc1cc(-c2n[nH]c(=S)n2-c2ccccc2C(F)(F)F)cc(OC)c1OC`, for which the inhibition was 0.91%. `CCn1c(C)nc2cc(C(=O)N/N=C/c3ccccc3C)ccc21`: the inhibition was 4.28%. Consider `CCn1c(C)nc2cc(C(=O)N/N=C/c3ccc(O)c(O)c3O)ccc21`, for which the inhibition is -97%. With `CCn1c(C)nc2cc(C(=O)N/N=C/c3ccccc3)ccc21`, the inhibition was 12.6%. Take `CCn1c(C)nc2cc(C(=O)N/N=C/c3ccc(N4CCOCC4)cc3)ccc21`: the inhibition was 9.18%. Then `CCn1c(C)nc2cc(C(=O)N/N=C/c3cccc(OC)c3O)ccc21`, with 15%; and `CCn1c(C)nc2cc(C(=O)NN=Cc3ccc([N+](=O)[O-])cc3)ccc21`, with 8.03%; and `O=C(O)CCCN1C(=O)c2ccc(Oc3cccc([N+](=O)[O-])c3)cc2C1=O`, with 1.11%. The value for `Cc1ccc(OCC(=O)NNC(=O)c2ccco2)c(C)c1` was 8.22%.

Consider `O=C(O)[C@H](CSCc1ccccc1)NS(=O)(=O)c1ccc(F)cc1`, for which the inhibition was 9.02%. Consider `CCCCn1c(SCC(=O)Nc2cc(C)[nH]n2)nc2ccsc2c1=O`, for which the inhibition is 9.99%.

In the case of `CCCCn1c(SCC(=O)c2ccccc2)nc2ccsc2c1=O`, the inhibition was 9.24%.

Turning to `C=CCn1c(SCC(=O)NC2CC2)nc2sc(CC)cc2c1=O`, the inhibition is 2.06%. In the case of `C=CCn1c(SCC(=O)Nc2cc(C)on2)nc2sc(CC)cc2c1=O`, the inhibition was -5.28%. Turning to `CN(Cc1ccccc1)C(=O)COC(=O)/C=C/c1ccco1`, the inhibition is 7.88%. `Cc1ccc(NC(=O)Cn2nc(C(=O)O)c3ccccc3c2=O)cc1S(=O)(=O)N1CCOCC1`: the inhibition is 5.1%. For the compound `COc1ccc2c(C)cc3nnnn3c2c1`, the inhibition is 7.23%. As for `COc1ccc2c(C)cc3nncn3c2c1`, the inhibition was 5.43%. For the compound `Nc1ccn([C@@H]2O[C@H](COS(=O)(=O)O)[C@@H](O)[C@H]2O)c(=O)n1`, the inhibition was 9.68%. With `COc1cccc(CNCc2cccc(Br)c2)c1OC`, the inhibition was 24.4%. In the case of `COc1ccccc1CNCc1ccc(OC)c(OC)c1OC`, the inhibition was 20.1%. Then `COCC(C)NCc1cccc(C)c1` (stereo not given), with 5.01%. In the case of `COc1cc(CNCc2cccc(OC)c2OC)cc(OC)c1`, the inhibition is 20.9%. The value for `COCC(C)NCc1cc(Br)ccc1OC` (stereo not given) was 26.2%; that for `COc1cccc(CNCc2ccccn2)c1OC` was 8.4%; that for `N#CCCn1cc(C(=O)Nc2ccc(C(=O)O)cc2)c(-c2ccc([N+](=O)[O-])cc2)n1` was 5.44%. With `O=C(C(=O)c1ccc(O)cc1)c1ccccc1`, the inhibition is 3.36%. For the compound `O=C1Cn2c(nc3ccccc32)-c2ccccc2N1`, the inhibition was 1.15%.

Regarding `CCCCc1ccc(S(=O)(=O)NCCCN2CCCC2=O)cc1`, the inhibition is 6.42%.

`Cc1ccc(Cn2c(CCNc3nc(-c4ccc(Cl)c([N+](=O)[O-])c4)cs3)nc3cc(Cl)c(Cl)cc32)cc1`: the inhibition was 7.46%. The value for `CC(C)(C)OC(=O)C[C@H]1C/C=C\C[C@@H](CC(=O)N[C@@H](CO)Cc2ccccc2)C(=O)NC[C@H](c2ccccc2)OC1=O` was 2.19%; that for `Cc1cn(C2CC(OC(=O)C(C)C)C(CO)O2)c(=O)[nH]c1=O` (stereo not given) was 6.43%. For the compound `O=c1[nH]cn[nH]1`, the inhibition was 0.25%. With `CC(CCN(C)C)OC(=O)c1ccc(C(C)c2ccccc2)o1` (stereo not given), the inhibition was 1.78%. For the compound `Brc1ccc2c(c1)OCCOCCOCCOCCOCCO2`, the inhibition was 8.26%.

With `Oc1c(Cl)cc(Cl)cc1C=Nc1ccc2c(c1)OCCO2`, the inhibition was 4.97%. Regarding `Brc1ccc2c(c1)OCCOCCOCCOCCOCCOCCO2`, the inhibition was 0.25%.

Consider `Oc1c(Br)cc(Br)cc1C=Nc1ccc2c(c1)OCO2`, for which the inhibition was 15.4%.

For the compound `O=S(=O)(c1ccc(SCc2cccc(Cl)c2)nc1)N1CCCC1`, the inhibition is 2.55%. In the case of `CC(=O)c1cccc(OC(=O)C2=CC=CN3CCS(=O)(=O)N=C23)c1`, the inhibition was 7.32%. As for `COc1ccc2c(c1)c1nc3ccccc3nc1n2Cc1ccc(OC)c(OC)c1`, the inhibition is 8.38%. Consider `COc1cccc(CN(C)C(=O)Nc2cccc(C(F)(F)F)c2)c1OC`, for which the inhibition was -4.29%.

As for `Brc1ccc(OCc2nnc3n2CCC3)cc1`, the inhibition is 5.52%. `O=C(COc1cccnc1[N+](=O)[O-])N1CCc2ccccc21`: the inhibition is 0.83%.

As to `CCN(CC)c1ccc(-c2c(C#N)c(N)nc(OC)c2C#N)cc1`, the inhibition was -1.06%.

Consider `COc1ccc(N=c2sc3ccccc3n2C)cc1`, for which the inhibition is 3.05%. As for `Cn1c(=Nc2ccccc2)sc2ccccc21`, the inhibition is 4.04%.

As to `CCC(=NOCc1ccccc1)C(=O)NNS(=O)(=O)c1ccc(C)cc1`, the inhibition is 0.04%. The value for `O=C(N/N=C/c1cccc(O)c1)c1ccc(-n2cnnn2)cc1` was 1.77%; that for `COc1cc(/C=N/Nc2ccccc2C(F)(F)F)ccc1O` was 20.2%.

On to `COc1cc(C=NNc2nc3c([nH]2)c(=O)n(C)c(=O)n3C)ccc1O`, for which the inhibition was 12.7%. As to `COc1cc(C(=O)N/N=C/c2cn(Cc3cccc(F)c3)c3ccccc23)ccc1O`, the inhibition was 28.6%. Then `Nc1ccc(C(=O)N/N=C/c2cn(Cc3ccccc3)c3ccccc23)cc1`, with 0.58%. Then `COc1cc(C(=O)N/N=C/c2ccc(OC(=O)c3ccccc3)c(OC)c2)ccc1O`, with 25.2%; and `O=C(N/N=C/c1ccc(F)cc1)c1ccc(-n2cnnn2)cc1`, with -4.33%.

Turning to `COc1ccc(/C=N/NC(=O)c2ccc(-c3ccccc3)cc2)cc1O`, the inhibition was 25.4%.

Source of the values: PubChem BioAssay AID624330 (Southern Research Specialized Biocontainment Screening …, 2012).
